Assay results published in PubChem BioAssay (Tox21).
Values joined by “and” are separate entries in the source; they are usually repeats but may differ in a detail not shown here. Identical values can stand only once. Inconclusive results are not listed. Entries that show only a call come without a potency. Active and inactive are the calls of the source. Calls follow the shape of the dose curve; as a rule, active = well fitted cell-killing curve with a large enough effect in the repeat runs; inconclusive = weak or mixed curves, or effect the other way; inactive = no such curve, though single readings can be large or run the other way.

Assay: qHTS assay for identifying genotoxic compounds that show differential cytotoxicity against isogenic chicken DT40 cell lines with known DNA damage response pathways - Rev3 mutant cell line (AID 743014); also: nearly all actives have a fitted effect of over 55% in size
Conditions: chicken DT40 Rev3-/- viability, CellTiter-Glo, 40 h; series mostly up to 68.4 µM
Potency is read from the fitted curve at half-maximal effect.

SMILES	Potency
C[C@H]1C[C@@H](O)CC(C)(C)C1	inactive
CC(=O)N(CC(O)CO)c1c(I)c(C(=O)NCCO)c(I)c(C(=O)NCC(O)CO)c1I (stereo unspecified)	inactive
O=C(CCCN1CCC(O)(c2cccc(C(F)(F)F)c2)CC1)c1ccc(F)cc1	11.9 µM (active)
CC(C)(O)C(=O)c1ccccc1	inactive
OC(CCN1CCCCC1)(c1ccccc1)C1CC2C=CC1C2 (stereo unspecified)	15 µM (active) and 13.3 µM (active)
CC(=O)Nc1ccc(S(N)(=O)=O)cc1	inactive
C[N+](C)(C)CCCCCC[N+](C)(C)C	inactive
O=C(O)COc1nn(Cc2ccccc2)c2ccccc12	inactive
CCCCOCCOCCOCc1cc2c(cc1CCC)OCO2	inactive
CC1(C)C(O)C(C)(C)C1O (stereo unspecified)	inactive
NC(=O)COCCN1CCN(C(c2ccccc2)c2ccc(Cl)cc2)CC1 (stereo unspecified)	8.41 µM (active)
COc1ccc2c(c1)c(CC(=O)OCC(=O)O)c(C)n2C(=O)c1ccc(Cl)cc1	inactive
CCN(Cc1ccncc1)C(=O)C(CO)c1ccccc1 (stereo unspecified)	inactive
CCc1nccnc1CC	inactive
OC1CCCCC1c1ccccc1 (stereo unspecified)	inactive
O=S(O)CO	inactive
